# Source: PubChem BioAssay AID588342 (National Center for Advancing Translational Sciences (NCATS), 2011)
# Hit rate of the full screen: of about 360,000 compounds, about 25,000 (6.9%) were called active. About 9% were inconclusive and are not listed. The entries come from a sample that favours actives as a whole. Values without a mark were called inactive. Calls come from the whole dose curve; as a rule, active = well fitted inhibition curve with a large enough effect; inconclusive = small, poorly fitted or top-dose-only effect; inactive = flat fitted curve, though single readings scatter.
# Target: Luciferin 4-monooxygenase (Photinus pyralis) (UniProt P08659)
# Sequence (P08659 whole entry, looked up): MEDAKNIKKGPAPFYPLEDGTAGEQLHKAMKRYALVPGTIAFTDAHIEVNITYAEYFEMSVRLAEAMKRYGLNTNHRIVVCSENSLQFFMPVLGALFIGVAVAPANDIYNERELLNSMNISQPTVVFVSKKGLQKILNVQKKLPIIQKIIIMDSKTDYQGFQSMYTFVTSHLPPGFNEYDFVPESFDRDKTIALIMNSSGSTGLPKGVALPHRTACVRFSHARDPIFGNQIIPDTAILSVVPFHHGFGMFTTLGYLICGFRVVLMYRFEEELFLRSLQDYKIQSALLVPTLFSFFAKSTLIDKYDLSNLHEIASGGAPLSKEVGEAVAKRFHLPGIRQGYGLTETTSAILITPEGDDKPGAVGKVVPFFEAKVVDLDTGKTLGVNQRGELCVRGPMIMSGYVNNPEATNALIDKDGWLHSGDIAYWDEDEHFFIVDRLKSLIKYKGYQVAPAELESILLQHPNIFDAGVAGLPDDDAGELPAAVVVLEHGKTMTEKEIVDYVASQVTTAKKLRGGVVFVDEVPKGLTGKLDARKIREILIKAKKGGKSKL
# Assay: qHTS profiling assay for firefly luciferase inhibitor/activator using purifed enzyme and Km concentrations of substrates (counterscreen for miR-21 project); note: nearly all actives have a fitted effect of over 55% in size;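 for activity change, negative = inhibition: plate controls were vehicle for no effect and reference inhibitor for full effect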
# Details: purified FLuc, luminescence inhibition; series mostly up to 57.5 µM; activity change, negative = inhibition: at the top concentration
# Outline: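 Purified P. pyralis luciferase, 10 nM final, with Km-level 10 uM D-luciferin and 10 uM ATP in 50 mM Tris acetate pH 7.5, 10 mM Mg acetate, 0.01% Tween-20, 0.05% BSA; 6-point qHTS titration about 60 µM downward; luminescence read.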
# Potency is the fitted concentration of half-maximal effect.
Structure (SMILES),Potency,"activity change, negative = inhibition"
CSc1ccccc1-c1nnc(-c2ccc(Cl)cc2)o1,5.36 µM (active),
CSc1ccccc1NC(=O)c1cc(Cl)sc1Cl,,-13.3%
COc1ccc(C(=O)CCC(=O)Nc2ccc(Cl)cc2)cc1,,2.82%
O=C1/C(=C\c2cccnc2)CN(Cc2ccccc2)C/C1=C\c1cccnc1,,0.472%
O=C(CN1CCSc2ccccc21)N1CCN(c2ccccc2)CC1,,-5.65%
CC(C)n1c(=O)[nH]c2cc(C(=O)Nc3ccccc3)ccc21,,-1.1%
Cc1nn(Cc2ccc(F)cc2)c(C)c1NC(=O)c1cc(CC(C)C)on1,,-4.75%
Cc1ccc(S(=O)(=O)Cc2cc(-c3ccc(Cl)cc3)no2)cc1,,-13%
Cc1ccc(C(=O)OCC(=O)NCc2ccc3c(c2)OCO3)s1,,-2.21%
Cc1ccc(NC(=O)c2cnc(SCC(=O)NCC3CCCO3)n(C)c2=O)cc1 (stereo unspecified),9.53 µM (active),
COc1ccc(Cn2c(-c3ccc(Cl)cc3)c[n+]3ccccc23)cc1,19 µM (active),
Cc1ccc(CN2COc3cc(C)c4c(oc(=O)c5ccccc54)c3C2)cc1,,-7.2%
Cn1nc(-c2ccccc2)c(-c2nc(-c3ccc(Cl)cc3)no2)c1Cl,,-2.68%
COc1ccc2c(c1)C(NS(=O)(=O)OCC(Cl)(Cl)Cl)CCC2 (stereo unspecified),,-1.13%
CCCc1ccc(C(=O)COC(=O)CN2C(=O)NC3(CCCCC3C)C2=O)cc1 (stereo unspecified),26.9 µM (active),
O=C(Nc1cc2ccccc2oc1=O)C1CCCCC1,2.39 µM (active),
Cc1cccc(OCCC(=O)Nc2ccccc2C(N)=O)c1,,-0.608%
CCOc1ccc(C(NC(=O)c2cc(OC)c(OC)c(OC)c2)c2cc(Cl)c3cccnc3c2O)cc1 (stereo unspecified),,-4.4%
Cc1ccc(NC(=S)N2CCN(c3ncccn3)CC2)cc1C,,0.0229%
CCOC(=O)CN1C(=O)N[C@@H](c2ccc(Br)cc2)C(C(C)=O)=C1C,,-0.544%
CCc1nccn1S(=O)(=O)c1cc(Br)ccc1Br,,-10.3%
COc1ccc(CNC(=O)CSc2nc3ccccc3nc2Cc2ccccc2)cc1,,-6.86%
O=C(NCCc1ccccc1)c1ccc2c(c1)N(Cc1ccccc1)C(=O)c1ccccc1S2(=O)=O,,-0.938%
COc1ccc(CNC(=O)CC2Oc3ccc(C)cc3NC2=O)cc1 (stereo unspecified),,-0.891%
COc1ccc(OC)c(/C=N/NC(=O)c2ccc[n+](CC(=O)c3ccccc3)c2)c1,,-5.82%
Cn1nnnc1SCCCNCc1ccc(Cl)cc1,,-1.11%

Structure (SMILES),Potency,"activity change, negative = inhibition"
CC(C)C(=O)Nc1cccc(C(=O)Nc2ccc3c(c2)OCO3)c1,8.49 µM (active),
O=C(Nc1cccc(Cl)c1)c1csnn1,,-14.4%
CN(C(=O)c1ccccn1)c1nnc(-c2ccccn2)s1,3.38 µM (active),
COc1ccc(-c2nc(CN3CCC(C(=O)NCc4ccccc4)CC3)c(C)o2)cc1OC,,-0.814%
COc1ccc(/C=N/NC(=O)CNC(=O)c2ccc(S(=O)(=O)N3CCCC3)cc2)c(OC)c1,,-9.97%
CCOc1ccc(NC(=O)COC(=O)C2CCC(=O)N2)c([N+](=O)[O-])c1 (stereo unspecified),,-10.7%
Cc1cccc(C(=O)Nc2ccc(S(=O)(=O)N3CCCCC3c3cccnc3)cc2)c1 (stereo unspecified),,3.83%
CCN(Cc1ccccc1)Cc1c(O)ccc2c(=O)c(-c3ccc(Cl)cc3Cl)coc12,,1.52%
CC(C)(C)NC(=O)NCc1ccco1,,-2.22%
COc1ccc(CCNC(=O)c2cnc3sc(N4CCCCCC4)nn3c2=O)cc1OC,,-0.514%
COc1ccc2oc(=O)c(C(=O)NCc3ccccn3)cc2c1,,-18.7%
Cc1cccc(C)c1NC(=O)CN1C(=O)C(C)Oc2ccccc21 (stereo unspecified),,1.07%
Cc1c(Cl)cccc1-c1ccc(CNCCCSc2nnnn2C)o1,,-8.45%
CC(=O)c1ccc(NC(=O)C(C)N(C)CC(=O)Nc2ccccc2Cl)cc1 (stereo unspecified),,-0.631%
O=C(c1cc(-c2ccc(O)cc2)on1)N1CCCc2ccccc21,16.9 µM (active),
Cc1ccc2cc(/C=N/NC(=O)[C@@H]3CCCN3)c(Cl)nc2c1,,-3.8%
Cn1ccc(NC(=O)Nc2ccc(Cl)cc2)n1,16.9 µM (active),
COc1ccc2nc(N3CCCC(O)C3)c(C#N)cc2c1 (stereo unspecified),7.57 µM (active),
Cc1ccccc1CNC(=O)Cn1c(C)c2cnn(-c3ccccc3)c(=O)c2c1C,,1.72%
Cc1noc(C)c1CCC(=O)O,,-1.99%
COc1ccc(Cl)cc1NC(=O)CN(C)CC(=O)Nc1ccc2c(c1)OCO2,,3.37%
COC(=O)c1c(NC(=O)C(C)Oc2ccc(Cl)c(C)c2)sc(C)c1C (stereo unspecified),,5.37%
O=C(Nc1ccccc1)OCc1cn(-c2ccc(Cl)cc2)nn1,,-1.55%
Cc1ccc(S(=O)(=O)NCc2nc3nc(C)cc(C)n3n2)cc1,,0.546%
CCc1ccc(CNC(=O)C2CCCN(c3nc4ccccc4o3)C2)cc1 (stereo unspecified),,3.01%
